Screens from PubChem BioAssay.
G9a block – G9a (human) methyltransferase inhibition | Potency, µM (titrated, usually from 102 µM), inactives show at the top dose activity, negative = inhibition, hits mostly inhibitors | G9a H3K9 monomethylation, AlphaScreen, 2 h | Q96KQ7 | 350,000 tested, 8.8% active | AID 504332; note: % is set by controls: 0 for no effect and ±100 for the full control effect; nearly all actives have a fitted effect of over 75% in size
Target sequence (Q96KQ7 913-1193 limits assumed): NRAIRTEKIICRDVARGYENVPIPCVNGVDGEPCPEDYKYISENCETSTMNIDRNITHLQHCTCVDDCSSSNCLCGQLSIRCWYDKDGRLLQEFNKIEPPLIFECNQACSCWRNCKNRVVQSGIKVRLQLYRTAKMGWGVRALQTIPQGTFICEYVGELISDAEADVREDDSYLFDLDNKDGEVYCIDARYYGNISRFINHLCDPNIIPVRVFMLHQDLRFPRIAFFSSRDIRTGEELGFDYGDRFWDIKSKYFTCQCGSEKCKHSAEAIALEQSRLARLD
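Enzyme 20 nM + cpd, 15 min RT; add b-H3K9 pep 500 nM / SAM 20 uM; 2 h RT; anti-H3K9me1 Ab 0.5 ug/mL + SA donor / anti-rabbit acceptor beads 20 ug/mL each, 10 min; AlphaScreen read.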
BAZ2B inh – inhibitors of human BAZ2B bromodomain; Potency, µM (doses to about 114 µM), inactives show at the top dose activity change, negative = inhibition, hits mostly inhibitors; AlphaScreen BAZ2B-H3K14Ac peptide displacement; Q9UIF8; 360,000 tested, 4.4% active; note: % is set by controls: 0 for no effect and ±100 for the full control effect; nearly all actives have a fitted effect of over 60% in size
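In this displacement format the biotinylated H3(5-23) peptide acetylated at Lys14 serves as ligand at 50 nM, with BAZ2B at 50 nM in PBS pH 7.4 containing 0.01% Tween-20. Donor and acceptor beads are 10 ug/mL final.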
HP1b binding inh – HP1-beta chromodomain-methylated histone interaction inhibition | P83916 | AlphaScreen HP1-beta / biotin-H3K9me3 peptide binding | Potency, µM (titrated, usually from 114 µM), for the others: at the highest dose activity change, negative = inhibition, usual class: inhibitors | 390,000 tested, 0.56% active; note: nearly all actives have a fitted effect of over 70% in size
Target sequence (P83916 whole entry, looked up): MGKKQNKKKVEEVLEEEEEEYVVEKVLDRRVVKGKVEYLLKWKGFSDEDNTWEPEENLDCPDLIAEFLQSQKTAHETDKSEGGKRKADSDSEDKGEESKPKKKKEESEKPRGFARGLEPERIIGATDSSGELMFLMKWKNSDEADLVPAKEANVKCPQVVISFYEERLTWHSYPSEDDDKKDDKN
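HP1-beta protein (50 nM final) preincubated 30 min at room temperature with biotinylated H3(1-18)K9me3 peptide (50 nM) in PBS pH 7.4, 0.01% Tween-20, then compound added for 30 min. AlphaScreen streptavidin donor/nickel chelate acceptor beads (10 ug/mL final), 30 min dark, luminescence read.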
PLK1 PBD block – PLK1 (human) polo-box domain binding inhibition; P53350; Plk1 PBD binding of FITC phosphopeptide, fluorescence polarization; Potency, µM, inactives show max response, negative = inhibition, actives largely listed as inhibitors; 360,000 tested, 2.8% active; AID 720504; note: series mostly up to about 57 µM; % is set by controls: 0 for no effect and ±100 for the full control effect; nearly all actives have a fitted effect of over 65% in size
VDR inh – vitamin D3 receptor (human) inhibition. P11473. VDR-SRC2-3 peptide fluorescence polarization, 2 h. Potency, µM, for the others: max response, negative = inhibition, usual class: inhibitors. 400,000 tested, 0.93% active. AID 504847; note: % is set by controls: 0 for no effect and ±100 for the full control effect
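After 23 nl compound addition and a short centrifugation, plates sat for 2 hours at ambient temperature; polarization of fluorescence then indicated loss of VDR binding to peptide SRC2-3.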
JMJD2A Tudor – blocks the human JMJD2A Tudor domain. O75164. AlphaScreen JMJD2A-Tudor / H3K4me3 peptide binding. Potency, µM (top dose mostly 114 µM), for inactives: at the top dose activity change, negative = inhibition, hits mostly inhibitors. 390,000 tested, 4.4% active; note: % is set by controls: 0 for no effect and ±100 for the full control effect; nearly all actives have a fitted effect of over 50% in size
Numbers without * were called inactive; u = inconclusive; x = not tested or not shown; [ ] = remark or other dose. An excerpt weighted towards active compounds, which were near 11% of everything screened. Calls come from the whole dose curve; as a rule, active = well fitted curve in the direction sought with a large enough effect; inconclusive = small, poorly fitted or top-dose-only effect, or another doubt; inactive = no such curve, though single readings can be large; an effect the other way counts as inactive or inconclusive. Potency is the fitted concentration of half-maximal effect.

SMILES | G9a block | BAZ2B inh | HP1b binding inh | PLK1 PBD block | VDR inh | JMJD2A Tudor
CCN(CC)c1ccc(C(=O)NNC(=O)C2CSC3(C)CCC(=O)N23)cc1 (stereo unspecified) | 20.2%[12.7 µM] | -6.9% | 43.1% | -7.7% | 16.6% | -6.5%
COc1ccc(CCC(=O)N2CCN(S(=O)(=O)c3cccc(Cl)c3)CC2)cc1 | -3.0%[12.7 µM] | 12.0% | 32.1% | -9.4% | 11.0% | -14.1%
O=C(O)C1CCCN(S(=O)(=O)c2ccc3c(c2)OCCO3)C1 (stereo unspecified) | x | 0.4% | 38.6% | -23.1% | 11.9% | 6.9%
C/C(=N\NC(=O)c1cc(C2CC2)nc2ccccc12)c1ccc(C)s1 | 39.8µM* | -9.9% | 35.9% | 1.7% | 10.1% | -2.8%
CC(C)Nc1nc2n(c(=O)n1)CCN2C(C)C | -9.1%[12.7 µM] | -3.4% | 29.5% | -4.3% | 4.6% | -3.2%
Fc1ccc(-c2nc3ccccc3[nH]2)cc1 | x | 1.9% | 50.3% | u | 2.1% | -6.5%
O=[N+]([O-])c1cccc(-c2c(-c3ccccc3)ncc3ccc(F)cc23)c1 | 8.6%[0.501 µM] | u | -22.0% | -15.5% | -1.4% | u
CCCCCNCC(=O)Nc1cccc(C(=O)Nc2cccc(C(F)(F)F)c2)c1 | x | u | u | 1.6% | -11.8% | 5.01µM*
NC(=O)[C@@H]1CCCCNc2c(F)cc([N+](=O)[O-])cc2C(=O)N[C@@H](CC(=O)O)C(=O)N[C@@H](CCC(=O)O)C(=O)N1 | u | -10.8% | 31.7% | -3.6% | -23.8% | u
C=CCN(Cc1cccs1)C(=O)CN1CCN(S(=O)(=O)c2ccc3c(c2)OCCCO3)CC1 | -11.7%[2.33 µM] | -8.2% | 69.6% | 0.4% | 5.2% | -11.0%
CCCN(C(=O)COC(=O)c1cc(CC)c(C)s1)c1c(N)n(Cc2ccccc2)c(=O)[nH]c1=O | 50.1µM* | u | -3.3% | -8.8% | -14.2% | -32.4%
Cc1ccc(/C=C2/C(=N)N3N=C(CC(=O)N4CCCC4)SC3=NC2=O)o1 | 31.6µM* | -22.9% | 5.3%[57 µM] | 2.2% | -6.7% | -7.2%
Cc1[nH]c2ccccc2c1C(c1ccncc1)N1CCN(c2ccccc2F)CC1 (stereo unspecified) | 11.2µM* | u | -22.5% | -24.2% | -10.6% | u
COC(=O)c1ccc(CSc2nc3c([nH]c4ccccc43)c(=O)n2-c2cccc(Cl)c2)o1 | 4.9%[59 µM] | 0.7% | 22.4%[57 µM] | x | 5.5% | -11.6%
COc1ccc(Nc2nc(NCc3ccco3)nc(N/N=C/c3ccccc3F)n2)cc1 | 10.2%[59 µM] | u | u | -3.1% | -6.3% | 50.1µM*
O=C1CC(=O)N(Cc2ccco2)C(=O)N1 | u | 39.8µM* | -78.6% | 6.7µM* | u | 4.47µM*
CC(=O)C1=C(O)C(=O)N(CCC(=O)O)C1c1ccccc1Cl (stereo unspecified) | 24.2%[12.7 µM] | u | -2.3% | -5.7% | -8.5% | 22.4µM*
CC[C@@]1(c2cccc(C)c2)C(=O)N(C(=O)OC)N1C(=O)OC | 44.7µM* | u | 41.7% | 9.47µM* | u | -26.2%
CC(=O)NC(c1ccc(C)cc1)c1cc(Cl)c2cccnc2c1O (stereo unspecified) | -0.8%[59 µM] | 0.3% | 32.8% | -2.7% | 18.5% | -28.8%
O=C(CCNC(=O)c1ccco1)Nc1ccc(Cl)cc1 | 12.3%[0.0925 µM] | 0.3% | -5.2% | 29.9µM* | -15.5% | u
O=C(Nc1ccccc1N1CCOCC1)c1cc(-c2ccco2)nc2ccccc12 | u | 50.1µM* | u | -11.7% | 17.0% | u
COc1ccc(N/N=C(/N=Nc2nc(C)cc(=O)[nH]2)c2ccccc2)cc1 | u | 7.08µM* | 15.8µM* | -8.9% | -12.3% | u
CC(=O)N1CCN(c2ccc(NC(=O)c3ccc(OCc4ccccc4)cc3)cc2)CC1 | 12.0%[59 µM] | -2.4% | 13.5% | 15µM* | 28.2µM* | u
COc1ccc(CCNCC(O)COc2cccc(Br)c2)cc1 (stereo unspecified) | -6.7% | -4.5% | 34.5% | -4.2% | 12.7% | -14.0%
Cc1cc(SCC(=O)NC(=O)c2cccn2C)nc2ccccc12 | 50.1µM* | u | 1.9% | u | u | u
SMILES | G9a block | BAZ2B inh | HP1b binding inh | PLK1 PBD block | VDR inh | JMJD2A Tudor
Cc1ccc(Cn2nnnc2CN2CCC(NC(=O)C(C)(C)C)CC2)cc1 | -4.0%[12.7 µM] | -17.0% | 28.3% | -15.1% | -1.5% | -36.0%
Cc1ccc(Nc2c(-c3ccccn3)nc3ccc(C)cn23)cc1 | u | x | 8.4% | 3.8% | -11.9% | 44.7µM*
Cc1cc(C)n2c(SCC(=O)Nc3cc(S(=O)(=O)N(C)C)ccc3C)nnc2n1 | x | x | 34.4% | -1.4% | -16.0% | 0.0%
CCOc1ccc(NC(=O)c2ccccc2SC)cc1 | 10.0% | 15.9% | 6.2% | 18.9µM* | u | -18.4%[11.4 µM]
S=C(NCC1CCCO1)N1CCN(c2nc(-c3ccccc3)cs2)CC1 (stereo unspecified) | 50.1µM* | u | -1.2% | -10.2% | -0.8% | u
Cn1c(-c2ccc(F)cc2)cnc1SCC(=O)N1CCCCC1 | -8.3%[59 µM] | -5.6% | 45.3% | -3.7% | -2.2% | -15.8%
O=C(N1CCC(n2nc(-c3ccccc3)oc2=O)CC1)C1(c2ccc(Cl)cc2)CC1 | 20.1% | -20.7%[57.1 µM] | -4.1%[57 µM] | -4.9% | -2.2% | -29.9%
CC1(C(=O)CSc2nc3ccccc3s2)CCC(=O)O1 (stereo unspecified) | 1.7%[12.7 µM] | u | 37.0% | 21.2µM* | u | 39.8µM*
NC(=O)C1CCCN(C(=S)NCc2ccc3c(c2)OCO3)C1 (stereo unspecified) | 50.1µM* | 0.1% | 22.3% | u | -2.1% | -5.0%
COc1ccc(OC(C)C(=O)NC2CCCCCC2)cc1 (stereo unspecified) | x | x | 43.4% | 0.1% | 10.8% | 0.8%
CCCCN1C(=O)C(NC(C)=O)c2ccccc21 (stereo unspecified) | 22.4µM* | -5.0% | 28.7% | -2.9% | 6.2% | -17.3%
CC(Sc1ccc([N+](=O)[O-])cn1)C(=O)Nc1nccs1 (stereo unspecified) | 7.94µM* | -28.3% | 19.1% | u | -6.0% | -20.5%
CC(=O)Nc1ccc(Oc2cc(NC(C)=O)cc([N+](=O)[O-])c2)cc1 | 1.9% | -13.8% | u | 7.52µM* | u | 17.8µM*
CCOc1ccc(C(=O)NC2CCCCCCC2)cc1 | x | x | 27.7% | 3.3% | 15.0% | 11.9%
CC(=C\c1ccccc1)/C=C1/SC(=S)N(CCCC(=O)O)C1=O | 39.8µM* | u | -11.3% | u | 79.4µM* | -35.2%
O=C(CC(c1cccs1)N1Cc2ccccc2C1=O)Nc1ccc(F)c(Cl)c1 (stereo unspecified) | -7.1%[59 µM] | -11.2% | 41.0% | x | -7.9% | -9.7%
CCn1cc(Cl)c(C(=O)Nc2ccc3c(c2)OCCO3)n1 | 5.1% | -3.1% | 22.3% | 0.3% | -2.7% | -6.6%
